Test [1] concerns the target Gonadotropin-releasing hormone receptor (Homo sapiens) (UniProt P30968). The test is described as follows: Human gonadotropin-releasing hormone receptor (GnRHR) small molecule agonists, calcium flux assay in GnRHR-HEK293 cells (AID 1920063). Also: nearly all actives have a fitted effect of over 35% in size. The method, boiled down: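 Intracellular calcium rise is the read-out: engineered human GnRHR HEK293 cells, dye-loaded, are exposed to DMSO-dissolved compounds and fluorescence at Ex/Em 480/540 is tracked for 3 min.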
(In general: Calcium assays in cells follow changes in intracellular calcium, usually with a dye or a luminescent sensor.)

Test [2] addresses KiSS-1 receptor (Homo sapiens) (UniProt Q969F8). The test is described as follows: Human kisspeptin (KISS1R) small molecule agonists, calcium flux assay in KISS1R-HEK293 cells (AID 1920064; active = well fitted activation curve with a large enough effect in the repeat runs). The method, boiled down:
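Concentration-response testing used 15 concentrations in triplicate on human KISS1R-expressing HEK293 cells. Calcium-dependent fluorescence (Ex/Em 480/540) was followed kinetically for 3 min after compound transfer.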

The nature of test [3]: G protein-coupled receptor (GPCR) small molecule agonists, calcium flux assay: HEK293 wild type cell line counter screen (AID 1920065). The method, boiled down:
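Fluorescence intensity signals activation. After overnight (18 h) culture and a 1 h calcium dye load at 37 C, compounds are added by pin tool and the plate read at 480/540 nm for 3 min in 1 s steps.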

The nature of test [4]: p53 small molecule agonists, cell-based qHTS assay with human liver microsomes: qHTS cell viability counter screen (AID 1963579). Also: nearly all actives have a fitted effect of over 45% in size. Also: potency is read from the fitted curve at half-maximal effect. The method, boiled down: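 HLM-supplemented (0.5 mg/mL final) and NADPH-supplemented (0.5 mg/mL final) p53RE-bla cultures, 4,000 cells per well, were dosed with compounds in DMSO for 16 h at 37 C; luminescent ATP detection (CellTiter-Glo, 30 min, room temperature) quantified surviving cells.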
(In general: Quantitative high-throughput screening tests each substance at several concentrations.)

Test [5] in a line: p53 small molecule agonists, cell-based qHTS assay with rat liver microsomes: qHTS cell viability counter screen (AID 1963580). Also: nearly all actives have a fitted effect of over 45% in size. The method, boiled down: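 Rat liver microsome (0.5 mg/mL final) and NADPH (0.5 mg/mL final) co-incubation with compounds for 16 h at 37 C on HCT-116 p53RE-bla cells; cytotoxicity taken from intracellular ATP luminescence.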
A short description of test [6]: p53 small molecule agonists, cell-based qHTS assay: qHTS cell viability counter screen (AID 1963581). Also: nearly all actives have a fitted effect of over 45% in size. The method, boiled down:
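Luminescence from CellTiter-Glo, reflecting ATP content, serves as the cytotoxicity measure; it is taken after the 2 h reporter substrate step in HCT-116 p53RE-bla cells dosed for 16 h at 37 C.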

Test [7] can be described thus: cAMP Responsive Elements (CRE) small molecule agonists, cell-based qHTS assay (AID 1963590). The method, boiled down: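 Compound exposure lasted 3 h at 37 C/5% CO2 in CRE-bla HEK 293T cells grown in assay medium with 10% dialyzed FBS and 25 mM HEPES. Reporter signal came from LiveBLAzer B/G FRET substrate, 2 h, room temperature.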
The nature of test [8]: cAMP Responsive Elements (CRE) small molecule antagonists, cell-based qHTS assay (AID 1963591; active = well fitted inhibition curve with a large enough effect in the signal ratio in the repeat runs, not every such curve was filed as active; the % refers to the signal ratio). The method, boiled down: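 Stimulation used NKH477 at a final 0.25 uM for 3 h in compound-treated CRE-bla HEK293T cells, seeded 18 h beforehand. Reporter activity was measured with LiveBLAzer B/G FRET substrate after 2 h at room temperature.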
The target of test [9] is Beta-2 adrenergic receptor (Homo sapiens) (UniProt P07550). The test is described as follows: Adrenergic beta2 receptor (ADRB2) small molecule antagonists, cell-based qHTS assay (AID 1963592). Also: series mostly up to about 92 µM; nearly all actives have a fitted effect of over 50% in size. The method, boiled down:
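Assay format: CHO-ADRB2 cells, 18-20hr seeding at 37C/5% CO2, then compound plus 1nM isoproterenol agonist mix for 0.5hr RT. Homogeneous time-resolved fluorescence cAMP detection after 1hr, expressed as 665/615 nm ratio.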

The target in test [10] is D(2) dopamine receptor (Homo sapiens) (UniProt P14416). The test is described as follows: Dopamine D2 receptor (DRD2) small molecule agonists, cell-based qHTS assay (AID 1963594). Also: nearly all actives have a fitted effect of over 35% in size. The method, boiled down: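 cAMP accumulation in DRD2-HEK293 cells measured by HTRF after 1 h detection; compounds added 10 min before NKH477 (200nM […]) forskolin-analogue stimulation, 30 min at room temperature, with Ro20-1724 present at 0.1 mM final.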

For test [11] the target is unchanged. The test is described as follows: Dopamine D2 receptor (DRD2) small molecule antagonists, cell-based qHTS assay (AID 1963595; active = well fitted inhibition curve with a large enough effect in the signal ratio in the repeat runs, with a control signal flat; the % refers to the signal ratio). The method, boiled down: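 In this cell-based antagonist screen, compounds act for 10 min at room temperature before a 30 min challenge with 12 nM quinpirole and 200 nM NKH477. cAMP is quantified by HTRF competition in DRD2-HEK293 cells containing 0.1 mM Ro20-1724.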

The nature of test [12]: Nuclear factor erythroid 2-related factor 2/antioxidant responsive element (Nrf2/ARE) small molecule agonists: luciferase reporter gene qHTS assay in human keratinocytes (AID 1919969). Also: nearly all actives have a fitted effect of over 35% in size. Background: A reporter such as luciferase makes a cellular process visible.
The nature of test [13]: p53 small molecule agonists, cell-based qHTS assay with human liver microsomes (AID 1963577).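 Also: p53 response element beta-lactamase reporter cells with liver microsomes plus NADPH.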 The method, boiled down:
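Reporter activation was measured by LiveBLAzer fluorescence intensity in p53RE-bla cells, which had been exposed to compounds for 16 h at 37 C alongside 0.5 mg/mL human liver microsomes and 0.5 mg/mL NADPH (final concentrations).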

Test [14] can be described thus: p53 small molecule agonists, cell-based qHTS assay with rat liver microsomes (AID 1963578). The method, boiled down:
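Compound in DMSO added to p53RE-bla cells 5 h post-plating; rat microsomes/NADPH 0.5 mg/mL final; 16 h, 37 C; LiveBLAzer 2 h RT.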

A short description of test [15]: p53 small molecule agonists, cell-based qHTS assay (AID 1963582; active = well fitted activation curve with a large enough effect in the signal ratio in the repeat runs, not every such curve was filed as active; the % refers to the signal ratio). The method, boiled down:
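After plating, p53RE-bla cells sat 5 h in the incubator; compounds or DMSO vehicle were pinned in; a 16 h incubation at 37 C followed; FRET substrate was added and, 2 h later at RT, fluorescence was measured.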

In test [16] the target is 5-hydroxytryptamine receptor 2A (Homo sapiens) (UniProt P28223). The test is described as follows: 5-hydroxytryptamine receptor 2A (HTR2A) small molecule antagonists, cell-based qHTS assay (AID 1963586). Also: nearly all actives have a fitted effect of over 45% in size. The method, boiled down: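 CHO cells stably expressing human HTR2A were plated for 18 h at 37 C, then loaded with calcium dye for 1 h. Compounds were preincubated 5 min at room temperature before DOI (4 nM solution) was added. Kinetic fluorescence was read for 3 min.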

Test [17] shares this target. The test is described as follows: 5-hydroxytryptamine receptor 2A (HTR2A) small molecule agonists, cell-based qHTS assay (AID 1963587). Also: nearly all actives have a fitted effect of over 30% in size. The method, boiled down: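 Kinetic calcium-flux fluorescence (2 min, 1 sec intervals) after compound addition in agonist mode. HTR2A-CHO cells were cultured 18 h, then dye-loaded 1 h at 37 C.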
Test [18] addresses Muscarinic acetylcholine receptor M1 (Homo sapiens) (UniProt P11229). The test is described as follows: Cholinergic receptor muscarinic 1 (CHRM1) small molecule agonists, cell-based qHTS assay (AID 1963589). Also: nearly all actives have a fitted effect of over 35% in size. The method, boiled down:
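Fluorescent calcium dye reports M1 activation in stably transfected CHO cells. Compounds, 15 concentrations, added after 1 h dye loading at 37 C; kinetic reading at 1 sec intervals.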

For test [19], the target named is Beta-2 adrenergic receptor (Homo sapiens) (UniProt P07550). The test is described as follows: Adrenergic beta2 receptor (ADRB2) small molecule agonists, cell-based qHTS assay (AID 1963593).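 Also: CHO cells stably overexpressing human ADRB2.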 The method, boiled down:
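CHO cells stably over-expressing ADRB2 were plated overnight at 37C, then dosed with compounds plus a stimulation mix containing 100uM IBMX and 25uM Ro-20-1724 for 0.5hr at room temperature. cAMP was measured by HTRF competition, 1hr.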

The target in test [20] is Muscarinic acetylcholine receptor M1 (Homo sapiens) (UniProt P11229). The test is described as follows: Cholinergic receptor muscarinic 1 (CHRM1) small molecule antagonists, cell-based qHTS assay (AID 1963588). Also: nearly all actives have a fitted effect of over 40% in size. Also: potency is read from the fitted curve at half-maximal effect. The method, boiled down:
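Compounds were tested at 15 concentrations in three independent runs. Dye-loaded CHRM1-CHO cells were exposed 5 min at room temperature before stimulation by acetylcholine added at 50nM. Intracellular calcium was read kinetically on FDSS for 3 min.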

“And” between values parts separate entries of the source, which are not always exact repeats. Identical values can stand only once. Records with an inconclusive call do not appear. Some compounds were tested as several samples or in several runs, with calls that do not always agree. The source made the active and inactive calls. Unless noted, calls follow the shape of the full dose curve.

Chain of Muscarinic acetylcholine receptor M1 (Homo sapiens) (P11229 whole entry, looked up): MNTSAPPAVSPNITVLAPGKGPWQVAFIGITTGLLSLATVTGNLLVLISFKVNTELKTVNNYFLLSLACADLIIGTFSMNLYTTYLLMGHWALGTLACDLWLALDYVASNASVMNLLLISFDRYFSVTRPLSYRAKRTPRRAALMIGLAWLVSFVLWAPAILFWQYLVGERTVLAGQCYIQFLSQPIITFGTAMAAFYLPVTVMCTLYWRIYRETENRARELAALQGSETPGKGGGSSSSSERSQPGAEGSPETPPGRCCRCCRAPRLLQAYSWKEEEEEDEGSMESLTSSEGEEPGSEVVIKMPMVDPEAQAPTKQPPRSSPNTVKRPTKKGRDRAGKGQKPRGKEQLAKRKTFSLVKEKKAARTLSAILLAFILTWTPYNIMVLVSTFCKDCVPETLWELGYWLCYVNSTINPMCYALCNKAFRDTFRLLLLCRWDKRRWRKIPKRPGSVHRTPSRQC
Chain of 5-hydroxytryptamine receptor 2A (Homo sapiens) (P28223 whole entry, looked up): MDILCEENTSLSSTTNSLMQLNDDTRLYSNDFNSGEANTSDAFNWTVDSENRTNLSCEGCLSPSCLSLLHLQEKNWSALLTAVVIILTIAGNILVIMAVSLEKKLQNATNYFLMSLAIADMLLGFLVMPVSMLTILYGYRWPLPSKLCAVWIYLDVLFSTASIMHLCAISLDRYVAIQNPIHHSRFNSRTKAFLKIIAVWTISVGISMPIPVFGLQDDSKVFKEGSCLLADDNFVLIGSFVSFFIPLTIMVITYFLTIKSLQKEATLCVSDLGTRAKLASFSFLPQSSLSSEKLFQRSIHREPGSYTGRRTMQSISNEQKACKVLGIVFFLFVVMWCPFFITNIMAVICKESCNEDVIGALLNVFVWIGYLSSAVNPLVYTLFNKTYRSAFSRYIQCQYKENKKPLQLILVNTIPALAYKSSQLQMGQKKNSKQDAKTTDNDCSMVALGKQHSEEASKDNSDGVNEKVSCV
Chain of D(2) dopamine receptor (Homo sapiens) (P14416 whole entry, looked up): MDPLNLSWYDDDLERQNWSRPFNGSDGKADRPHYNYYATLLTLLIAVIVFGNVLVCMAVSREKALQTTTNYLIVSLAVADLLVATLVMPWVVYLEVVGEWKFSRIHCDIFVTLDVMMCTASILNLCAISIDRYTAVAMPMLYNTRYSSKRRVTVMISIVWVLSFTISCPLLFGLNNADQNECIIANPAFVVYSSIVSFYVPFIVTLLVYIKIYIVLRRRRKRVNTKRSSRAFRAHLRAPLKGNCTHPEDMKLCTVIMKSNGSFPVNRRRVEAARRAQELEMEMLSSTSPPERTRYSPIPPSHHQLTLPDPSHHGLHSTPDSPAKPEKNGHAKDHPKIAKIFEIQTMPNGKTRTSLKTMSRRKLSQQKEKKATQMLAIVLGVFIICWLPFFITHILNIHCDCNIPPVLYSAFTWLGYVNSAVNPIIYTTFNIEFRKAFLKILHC
Chain of KiSS-1 receptor (Homo sapiens) (Q969F8 whole entry, looked up): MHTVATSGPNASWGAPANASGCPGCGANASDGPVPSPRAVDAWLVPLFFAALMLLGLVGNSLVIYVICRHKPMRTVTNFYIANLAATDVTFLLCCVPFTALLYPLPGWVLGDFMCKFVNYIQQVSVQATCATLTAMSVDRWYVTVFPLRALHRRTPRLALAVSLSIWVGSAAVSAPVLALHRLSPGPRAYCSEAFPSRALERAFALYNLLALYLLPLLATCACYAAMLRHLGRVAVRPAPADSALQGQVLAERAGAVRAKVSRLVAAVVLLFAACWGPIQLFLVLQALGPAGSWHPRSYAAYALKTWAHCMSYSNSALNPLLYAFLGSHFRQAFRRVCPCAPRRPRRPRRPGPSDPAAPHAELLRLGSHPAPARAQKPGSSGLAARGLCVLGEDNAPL
Chain of Beta-2 adrenergic receptor (Homo sapiens) (P07550 whole entry, looked up): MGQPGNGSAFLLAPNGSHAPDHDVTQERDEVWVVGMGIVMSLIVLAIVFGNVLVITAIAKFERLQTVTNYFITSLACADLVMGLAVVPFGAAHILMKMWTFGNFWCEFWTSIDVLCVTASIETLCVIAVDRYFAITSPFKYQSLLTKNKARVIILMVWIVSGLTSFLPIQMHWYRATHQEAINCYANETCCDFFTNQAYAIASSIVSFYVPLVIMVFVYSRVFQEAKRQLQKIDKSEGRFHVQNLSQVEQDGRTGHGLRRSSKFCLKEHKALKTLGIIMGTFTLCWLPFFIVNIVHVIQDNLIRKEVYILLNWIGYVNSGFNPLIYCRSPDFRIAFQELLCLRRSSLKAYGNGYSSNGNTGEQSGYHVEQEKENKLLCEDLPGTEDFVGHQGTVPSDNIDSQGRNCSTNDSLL
Chain of Gonadotropin-releasing hormone receptor (Homo sapiens) (P30968 whole entry, looked up): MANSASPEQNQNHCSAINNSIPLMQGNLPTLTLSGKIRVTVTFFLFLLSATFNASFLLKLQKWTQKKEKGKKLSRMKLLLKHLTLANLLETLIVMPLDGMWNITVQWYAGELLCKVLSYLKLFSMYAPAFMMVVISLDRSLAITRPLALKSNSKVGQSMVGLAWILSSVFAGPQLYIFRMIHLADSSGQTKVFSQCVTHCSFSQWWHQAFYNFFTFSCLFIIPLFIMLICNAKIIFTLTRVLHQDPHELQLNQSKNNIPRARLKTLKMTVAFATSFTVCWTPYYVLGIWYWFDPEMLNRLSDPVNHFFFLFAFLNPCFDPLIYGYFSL

As for `O=P1(NCCCl)OCCCN1CCCl` (configuration not stated), the Potency result in test [1], in test [2], in [3], in [4], in [5] and in test [6] was “inactive” in each case. Besides, the Potency result in test [7], in test [8], in test [9], in test [10] and in test [11] was “inactive” each time.

Consider `CCCCCON=O`, for which the Potency entry in test [12], in test [1], in [2], in test [13], in test [14] and in [4] was “inactive” in each case. Further, the Potency entry in test [5], in test [6], in test [15], in [16], in [17] and in test [18] was “inactive” each time. The Potency entry in [7], in [8], in test [9], in test [19], in [10] and in test [11] was “inactive” each time.

Consider `Oc1cccc2cccnc12`, for which the Potency entry in test [1], in test [2], in [3], in [6], in test [7] and in test [8] was “inactive” each time. Further, the Potency entry in test [9], in [19], in test [10] and in test [11] was “inactive” throughout. Besides, the Potency result in test [4] is “inactive and 971 nM (active) and 913 nM (active)”.

In the case of `ClCOCCl`, the Potency result in test [1], in [2], in [3], in [13], in test [14] and in [4] was “inactive” throughout. Further, the Potency entry in test [5], in test [6], in test [15], in test [16], in [17] and in test [20] was “inactive” in each case. Further, the Potency result in test [18], in [7], in test [8], in [9], in [10] and in test [11] was “inactive” each time.

Regarding `CC(C)(C)C(O)(CCc1ccc(Cl)cc1)Cn1cncn1` (configuration not stated), the Potency entry in test [12], in [1], in [14], in test [4], in test [5] and in test [6] was “inactive” each time. Moreover, the Potency result in test [15], in [17], in test [18], in test [7], in test [8] and in [9] was “inactive” throughout. Also, the Potency result in [19], in [10] and in test [11] was “inactive” each time.

Regarding `Cn1c(-c2ccccc2)cc(-c2ccccc2)[n+]1C`, the Potency result in test [12], in test [1], in test [3], in [13], in [14] and in [4] was “inactive” throughout. The Potency entry in test [5], in test [6], in test [16], in test [17], in [18] and in test [8] was “inactive” each time. For the same molecule, the Potency result in test [9], in test [19], in test [10] and in test [11] was “inactive” each time. Besides, the Potency in test [20] was 6.66 µM (active) and inactive.

Consider `CCc1cnc(C2=NC(C)(C(C)C)C(=O)N2)c(C(=O)O)c1` (configuration not stated), for which the Potency result in test [12], in test [1], in test [2], in [3], in test [4] and in test [5] was “inactive” in each case. Besides, the Potency entry in test [6], in test [16], in test [17], in test [20], in test [18] and in test [7] was “inactive” throughout. The Potency result in test [8], in [9], in test [19], in test [10] and in [11] was “inactive” each time.

(Values after PubChem BioAssay (Tox21).)
